What was measured:
Experiment in all cases: SPOT peptide array binding signal intensity (averaged, normalized) (arbitrary units (background-subtracted, floor 0; scale differs between SH3 domains)); higher = stronger binding of the SH3 domain to the peptide
[1] = molecular target: AgAbp1
In short: (§1)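 Detection of bound protein relied on anti-GST antibody, an HRP anti-mouse secondary and luminol, with imaging and quantification in Genespotter. The bound protein was GST-fused SH3 domains from four yeast species, incubated at 10 μg/ml overnight at 4°C in TBS-based blocking buffer on cellulose membranes carrying synthetic 15-mer peptides with cysteines replaced by serines. Binding signal is normalized, background-subtracted spot intensity averaged over replicates, in arbitrary units that differ between domains.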

[2] = molecular target: AgBbc1
In short: as §1

[3] = molecular target: AgBem1-D1
In short: as §1

[4] = molecular target: AgBzz1-D1
In short: as §1

[5] = molecular target: AgBzz1-D2
In short: as §1

[6] = molecular target: AgCyk3
In short: as §1

[7] = molecular target: AgFus1
In short: as §1

[8] = molecular target: AgHof1
In short: as §1

[9] = molecular target: AgHse1
In short: as §1

[10] = molecular target: AgLsb1
In short: as §1

[11] = molecular target: AgLsb4
In short: as §1

[12] = molecular target: AgMyo5
In short: as §1

[13] = molecular target: AgNbp2
In short: as §1

[14] = molecular target: AgRvs167
In short: as §1

[15] = molecular target: AgSho1
In short: as §1

[16] = molecular target: AgSla1-D1-D2
In short: as §1

[17] = molecular target: AgSla1-D3
In short: as §1

[18] = molecular target: CaAbp1-D1
In short: as §1

[19] = molecular target: CaAbp1-D2
In short: as §1

[20] = molecular target: CaBbc1
In short: as §1

[21] = molecular target: CaBem1-D1
In short: as §1

[22] = molecular target: CaBzz1-D1
In short: as §1

[23] = molecular target: CaBzz1-D2
In short: as §1

[24] = molecular target: CaCyk3
In short: as §1

[25] = molecular target: CaFus1
In short: as §1

[26] = molecular target: CaHof1
In short: as §1

[27] = molecular target: CaHse1
In short: as §1

[28] = molecular target: CaLsb1
In short: as §1

[29] = molecular target: CaLsb4
In short: as §1

[30] = molecular target: CaMyo5
In short: as §1

[31] = molecular target: CaNbp2
In short: as §1

[32] = molecular target: CaRvs167
In short: as §1

[33] = molecular target: CaRvs167-3
In short: as §1

[34] = molecular target: CaSho1
In short: as §1

[35] = molecular target: CaSla1-D1-D2
In short: as §1

[36] = molecular target: CaSla1-D3
In short: as §1

[37] = molecular target: ScAbp1
In short: as §1

[38] = molecular target: ScBbc1
In short: as §1

[39] = molecular target: ScBem1-D1
In short: as §1

[40] = molecular target: ScBzz1-D1
In short: as §1

[41] = molecular target: ScBzz1-D2
In short: as §1

[42] = molecular target: ScCyk3
In short: as §1

[43] = molecular target: ScFus1
In short: as §1

[44] = molecular target: ScHof1
In short: as §1

[45] = molecular target: ScHse1
In short: as §1

[46] = molecular target: ScLsb1
In short: as §1

[47] = molecular target: ScLsb2
In short: as §1

[48] = molecular target: ScLsb3
In short: as §1

[49] = molecular target: ScLsb4
In short: as §1

[50] = molecular target: ScMyo3
In short: as §1

[51] = molecular target: ScMyo5
In short: as §1

[52] = molecular target: ScNbp2
In short: as §1

[53] = molecular target: ScPex13
In short: as §1

[54] = molecular target: ScRvs167
In short: as §1

[55] = molecular target: ScSho1
In short: as §1

[56] = molecular target: ScSla1-D1-D2
In short: as §1

[57] = molecular target: ScSla1-D3
In short: as §1

[58] = molecular target: SpAbp1-D1
In short: as §1

[59] = molecular target: SpBbc1
In short: as §1

[60] = molecular target: SpBzz1-D1
In short: as §1

[61] = molecular target: SpBzz1-D2
In short: as §1

[62] = molecular target: SpCyk3
In short: as §1

[63] = molecular target: SpHof1
In short: as §1

[64] = molecular target: SpHof1-2
In short: as §1

[65] = molecular target: SpHof1-3
In short: as §1

[66] = molecular target: SpHse1
In short: as §1

[67] = molecular target: SpLsb1
In short: as §1

[68] = molecular target: SpLsb4
In short: as §1

[69] = molecular target: SpMyo1
In short: as §1

[70] = molecular target: SpNbp2
In short: as §1

[71] = molecular target: SpPex13
In short: as §1

[72] = molecular target: SpRvs167
In short: as §1

[73] = molecular target: SpSla1-D1-D2
In short: as §1

[74] = molecular target: SpSla1-D3
In short: as §1

B1: unnamed (peptide)
chain: AHFQPQRTAPKPPIS
SPOT peptide array binding signal intensity [1]: 2.5
SPOT peptide array binding signal intensity [2]: 89.8
SPOT peptide array binding signal intensity [3]: 58.8
SPOT peptide array binding signal intensity [4]: 16
SPOT peptide array binding signal intensity [5]: 54.5
SPOT peptide array binding signal intensity [6]: ≤ 0
SPOT peptide array binding signal intensity [7]: ≤ 0
SPOT peptide array binding signal intensity [8]: 3
SPOT peptide array binding signal intensity [9]: 18
SPOT peptide array binding signal intensity [10]: 16.8
SPOT peptide array binding signal intensity [11]: 0.5
SPOT peptide array binding signal intensity [12]: 954
SPOT peptide array binding signal intensity [13]: 3970
SPOT peptide array binding signal intensity [14]: 0.583
SPOT peptide array binding signal intensity [15]: ≤ 0
SPOT peptide array binding signal intensity [16]: ≤ 0
SPOT peptide array binding signal intensity [17]: 1
SPOT peptide array binding signal intensity [18]: 65.5
SPOT peptide array binding signal intensity [19]: 33.8
SPOT peptide array binding signal intensity [20]: 743
SPOT peptide array binding signal intensity [21]: 958
SPOT peptide array binding signal intensity [22]: 779
SPOT peptide array binding signal intensity [23]: 136
SPOT peptide array binding signal intensity [24]: ≤ 0
SPOT peptide array binding signal intensity [25]: ≤ 0
SPOT peptide array binding signal intensity [26]: ≤ 0
SPOT peptide array binding signal intensity [27]: 2.5
SPOT peptide array binding signal intensity [28]: ≤ 0
SPOT peptide array binding signal intensity [29]: 23
SPOT peptide array binding signal intensity [30]: 33.6
SPOT peptide array binding signal intensity [31]: 3970
SPOT peptide array binding signal intensity [32]: 12.8
SPOT peptide array binding signal intensity [33]: ≤ 0
SPOT peptide array binding signal intensity [34]: 11.8
SPOT peptide array binding signal intensity [35]: 54.5
SPOT peptide array binding signal intensity [36]: 0.75
SPOT peptide array binding signal intensity [37]: 11
SPOT peptide array binding signal intensity [38]: 165
SPOT peptide array binding signal intensity [39]: 6
SPOT peptide array binding signal intensity [40]: 17.5
SPOT peptide array binding signal intensity [41]: 12.8
SPOT peptide array binding signal intensity [42]: ≤ 0
SPOT peptide array binding signal intensity [43]: ≤ 0
SPOT peptide array binding signal intensity [44]: 0.5
SPOT peptide array binding signal intensity [45]: 37
SPOT peptide array binding signal intensity [46]: 0.25
SPOT peptide array binding signal intensity [47]: 35
SPOT peptide array binding signal intensity [48]: 152
SPOT peptide array binding signal intensity [49]: 5
SPOT peptide array binding signal intensity [50]: 1610
SPOT peptide array binding signal intensity [51]: 1320
SPOT peptide array binding signal intensity [52]: 6790
SPOT peptide array binding signal intensity [53]: 212
SPOT peptide array binding signal intensity [54]: 59.8
SPOT peptide array binding signal intensity [55]: ≤ 0
SPOT peptide array binding signal intensity [56]: 265
SPOT peptide array binding signal intensity [57]: 44
SPOT peptide array binding signal intensity [58]: ≤ 0
SPOT peptide array binding signal intensity [59]: 22
SPOT peptide array binding signal intensity [60]: 258
SPOT peptide array binding signal intensity [61]: 18.1
SPOT peptide array binding signal intensity [62]: ≤ 0
SPOT peptide array binding signal intensity [63]: 1.62
SPOT peptide array binding signal intensity [64]: 2
SPOT peptide array binding signal intensity [65]: 34
SPOT peptide array binding signal intensity [66]: 70.1
SPOT peptide array binding signal intensity [67]: 36.8
SPOT peptide array binding signal intensity [68]: 87.5
SPOT peptide array binding signal intensity [69]: 2050
SPOT peptide array binding signal intensity [70]: 264
SPOT peptide array binding signal intensity [71]: ≤ 0
SPOT peptide array binding signal intensity [72]: 13.9
SPOT peptide array binding signal intensity [73]: ≤ 0
SPOT peptide array binding signal intensity [74]: ≤ 0

B2: unnamed (peptide)
chain: VATSTSPKLPPRGKQ
SPOT peptide array binding signal intensity [31]: 2
SPOT peptide array binding signal intensity [32]: 1970
SPOT peptide array binding signal intensity [33]: ≤ 0
SPOT peptide array binding signal intensity [34]: 13
SPOT peptide array binding signal intensity [35]: 32
SPOT peptide array binding signal intensity [36]: ≤ 0
SPOT peptide array binding signal intensity [37]: 21.5
SPOT peptide array binding signal intensity [38]: 18.8
SPOT peptide array binding signal intensity [39]: ≤ 0
SPOT peptide array binding signal intensity [40]: 61.5
SPOT peptide array binding signal intensity [41]: 17.5
SPOT peptide array binding signal intensity [42]: ≤ 0
SPOT peptide array binding signal intensity [43]: 2.5
SPOT peptide array binding signal intensity [44]: 3.25
SPOT peptide array binding signal intensity [45]: 3
SPOT peptide array binding signal intensity [46]: 268
SPOT peptide array binding signal intensity [47]: 31
SPOT peptide array binding signal intensity [48]: 6600
SPOT peptide array binding signal intensity [49]: 3830
SPOT peptide array binding signal intensity [50]: ≤ 0
SPOT peptide array binding signal intensity [51]: 3.25
SPOT peptide array binding signal intensity [52]: 5
SPOT peptide array binding signal intensity [53]: 882
SPOT peptide array binding signal intensity [54]: 2350
SPOT peptide array binding signal intensity [55]: 40.5
SPOT peptide array binding signal intensity [56]: 17
SPOT peptide array binding signal intensity [57]: ≤ 0
SPOT peptide array binding signal intensity [58]: 97
SPOT peptide array binding signal intensity [59]: 0.25
SPOT peptide array binding signal intensity [60]: 286
SPOT peptide array binding signal intensity [61]: ≤ 0
SPOT peptide array binding signal intensity [62]: ≤ 0
SPOT peptide array binding signal intensity [63]: 1.25
SPOT peptide array binding signal intensity [64]: 0.5
SPOT peptide array binding signal intensity [65]: 61.2
SPOT peptide array binding signal intensity [66]: 0.5
SPOT peptide array binding signal intensity [67]: 623
SPOT peptide array binding signal intensity [68]: 6830
SPOT peptide array binding signal intensity [69]: ≤ 0
SPOT peptide array binding signal intensity [70]: ≤ 0
SPOT peptide array binding signal intensity [71]: 2
SPOT peptide array binding signal intensity [72]: 3730
SPOT peptide array binding signal intensity [73]: 2
SPOT peptide array binding signal intensity [74]: ≤ 0
